Inconclusive results are not listed. Active and inactive are the calls of the source. Calls follow the shape of the dose curve; as a rule, active = well fitted activation curve with a large enough effect; inconclusive = small, poorly fitted or top-dose-only effect; inactive = no such curve, though single readings can be large or run the other way.
Assay: qHTS Assay for Rab9 Promoter Activators: Initial hit validation from the primary screen; as to activation: % of control where 0% means no effect
Conditions: Huh7 Rab9 promoter luciferase reporter, 24 h; series mostly up to 46.1 µM; activation: at the top concentration
Source text: NIH Chemical Genomics Center [NCGC] NIH Molecular Libraries Probe Production centers Network [MLPCN] MLPCN Grant: MH089537-01 Assay Submitter (PI): Yiannis A. Ioannou NCGC Assay Overview: Niemann Pick Type C (NPC) is a rare neurodegenerative lipidosis that is characterized by lipid storage in the endosomal/lysosomal system. Treatment modalities for this devastating disease are currently non-existent due to the severe obstacles associated with accessing the central nervous system with proteins or genes (Ioannou, 2000). We have developed a new paradigm, termed "Orphan Receptor Bypass Therapy" (ORByT), to address these disorders. This paradigm posits the existence of endogenous "suppressor" proteins whose expression can dramatically improve LSD pathogenesis. The goal is the identification/discovery of small chemical compounds that can modulate the expression of these proteins and provide a new treatment modality for these devastating disorders. One such protein whose overexpression reverses aspects of the NPC phenotype is Rab9. We have developed and optimized a cell based luciferase reporter assay in 1536 well format for the identification of up-regulators of the Rab9 promoter. This assay presents data on the validation of hits from the primary screen.
The Rab9 promoter is cloned in front of the luciferase reporter gene, therefore […] promoter activation results in luciferase expression. Frozen stock of the Rab9 promoter transfected Huh7 cells were obtained from the laboratory of Dr. Yiannis Ioannou (The Mount Sinai School of Medicine, New York, NY). Cells were propagated and maintained at NCGC in medium containing RPMI-1640 supplemented with 10% FBS, 2mM L-glutamine, and 50ug/ml penicillin/streptomycin. Cells were harvested in and plated for assays in OP-MEM I reduced-serum medium supplemented with 10% FBS. The Amplite luciferase reporter gene assay kit was purchased from ABD Bioquest and prepared/stored according to manufacturers recommendations. qHTS Assay Setup: 1.Dispensed 5ul of Huh7 cells stably expressing Rab9-luciferase at a density of 1500 cells per well 1536-well plates. 2.Incubate cells at 37C, 5% CO2, and 95% humidity for 2 hours. 3.Transferred 23nl per well of compound in DMSO solution. 4.Incubated at 37C, 5% CO2, and 95% humidity for 24 hours. 5.Dispensed 3ul per well of Amplite reagent(ABD Bioquest) per well. 6.Incubate at ambient for 10 minutes. 7.Read using the luminescence protocol on the ViewLux plate reader (Perkin Elmer).
Potency is read from the fitted curve at half-maximal effect.

activation, inactive:
O=C(c1cccc(Oc2ccc([N+](=O)[O-])cc2)c1)N1CCOCC1 -14.3%, NC(=O)C1(NC(=O)[C@@H]2CC3(CC(c4cccc(NC(=O)[C@@H]5CCC(=O)N5)c4)=NO3)CN2C(=O)c2ccccc2)CC1 (stereo not given in full) 6.9%, COc1ccc2oc(=O)c(C(=O)NC(C)c3ccccc3)cc2c1 (stereo not given) 3.92%, COc1cccc(CNC(=O)CN(c2cc(C)cc(C)c2)S(=O)(=O)c2c(C)noc2C)c1 -7.14%, CC(Sc1nnc(C(F)(F)F)n1C)C(=O)Nc1ccc(S(N)(=O)=O)cc1 (stereo not given) 0.495%, NNC(=O)c1cccc(S(=O)(=O)Nc2cc(Cl)ccc2Cl)c1 -1.11%, COc1ccc(/C=C\c2onc(C)c2S(=O)(=O)N2CCC(C(=O)NCCC(C)C)CC2)cc1 -9.91%, CC(=O)c1cccc(NC(=O)N2CCOCC2)c1 2.76%, COCCNC(=O)C1CCC(CNS(=O)(=O)c2ccc(F)cc2)CC1 (stereo not given) -4.18%, CC(C)C(NC(=O)c1ccc([N+](=O)[O-])cc1Cl)C(=O)N1CCCC1 (stereo not given) -2.39%, O=C(CN1C(=O)COc2ccc(Cl)cc21)NCC1CCCO1 (stereo not given) -7.34%, Cc1cc(C)cc(N(CC(=O)NC2CCCC2)C(=O)CNC(=O)c2ccco2)c1 -0.368%, COc1ccccc1NC(=S)NCc1ccc(Cl)cc1 -1.84%, COc1cccc(NC(=O)CN2C(=O)CSc3ccc(S(=O)(=O)N4CCC(C)CC4)cc32)c1 -20.2%, Cc1nc(-c2ccc(S(=O)(=O)Oc3ccc(Cl)cc3Cl)s2)cs1 -13.4%, CCCCCCC(=O)Nc1ccc(C(=O)N/N=C/c2cccnc2)cc1 13.3%, CC1CCCN(S(=O)(=O)c2ccc(C(=O)Nc3nnc(-c4ccncc4)o3)cc2)C1 (stereo not given) -34.8%, Cc1ccc(C(=O)NC2CCN(CC(=O)Nc3c(C)cc(C)cc3C)CC2)cc1 -10.8%, O=C(NCC1CCCO1)C(c1ccc(F)cc1)N(Cc1ccc2c(c1)OCO2)C(=O)c1ccc(CN2CCOCC2)o1 (stereo not given) -4.25%, CCOC(=O)C1(Cc2cccc(Cl)c2)CCCN(C(=O)CCSC)C1 (stereo not given) 7.51%, CC(=O)Nc1nnc(SCC(=O)NCCOc2ccccc2)s1 -3.72%, O=C(N/N=C/c1ccc(-c2ccc(Br)cc2)o1)c1ccc2c(c1)OCO2 3.2%, O=[N+]([O-])c1cnccc1Nc1ccc(F)cc1 -3.24%

Potency, active:
O=C(CSc1nnc(-c2ccccn2)o1)Nc1ccccc1F 1120 nM, CCCc1cc(C(=O)Nc2ccccc2SC)no1 25000 nM, COC(=O)c1ccc(NC(=O)c2ccc3nc(C)sc3c2)cc1 560 nM, Cc1nnc2n(c1=O)N=C(c1ccc(Cl)cc1)CS2 888 nM, CC(=O)Nc1ccc(-c2csc(Nc3ncccn3)n2)cc1 353 nM, Cc1ccc2c(c1)sc1nc(=O)n(-c3ccccc3)c(=O)n12 499 nM, N#CC/C(N)=N/NC(=O)CCCNc1ncc(C(F)(F)F)cc1Cl 19900 nM, Cc1ccc(C(=O)NCc2ccc3c(c2)OCO3)cc1C 25000 nM, CCc1cc(C(=O)Nc2ccccc2)cs1 2810 nM, O=C(CSc1nnc(-c2ccc([N+](=O)[O-])cc2)o1)Nc1ccccn1 560 nM, Cn1c(SCc2ccccc2)nnc1-c1cnccn1 14100 nM, Cc1ccc(C#N)c(SCC(=O)Nc2nccs2)n1 791 nM, CCOC(=O)CSc1nc2cc3c(cc2cc1C#N)OCO3 888 nM, O=C(CSc1nnc(-c2ccccn2)o1)Nc1ccccc1Cl 888 nM, Cc1ccc(N=Cc2sc(O)c3ccccc23)c(C)c1 2230 nM, COc1ccccc1C(=O)Nc1nnc(SCC(=O)NC2CCCC2)s1 888 nM, O=C(COc1ccccc1F)Nc1ccc(-c2nc3ccccc3s2)cc1 223 nM
